# Measured values published in PubChem BioAssay (Tox21).
# Values joined by “and” are separate entries in the source; they are usually repeats but may differ in a detail not shown here. Equal entries are not always repeated. Results filed as inconclusive are left out. Entries that show only a call come without a potency. Values without a mark were called inactive. Active and inactive are the calls of the source. Unless noted, the call rests on the fitted dose curve; in most records, active means well fitted curve in the direction sought with a large enough effect in the repeat runs; inconclusive means weak or mixed curves; inactive means no such curve, though single readings can be large; an effect the other way counts as inactive or inconclusive.
# What was measured:
# [1] = qHTS assay to identify aromatase inhibitors - cell viability counter screen (AID 743084);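 further: cells stimulated with testosterone during compound exposure; nearly all actives have a fitted effect of over 55% in size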; further: potency means the concentration at half of the fitted maximal effect
# [2] = molecular target: Aryl hydrocarbon receptor (Homo sapiens) (UniProt P35869); test: qHTS assay to identify small molecule that activate the aryl hydrocarbon receptor (AhR) signaling pathway (AID 743085); further: nearly all actives have a fitted effect of over 15% in size; further: potency means the concentration at half of the fitted maximal effect;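 on activation: HG2L7.5c1 human HepG2 liver cells with stably integrated DRE-driven firefly reporter; series mostly up to about 70 µM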
# How it was run: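 24 h compound exposure, 37C, HepG2-derived HG2L7.5c1 cells with DRE-responsive luciferase. Readouts: fluorescence viability, then luminescence at room temperature after 30 min.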
# [3] = qHTS assay to identify small molecule that activate the aryl hydrocarbon receptor (AhR) signaling pathway - cell viability counter screen (AID 743086);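 further: HepG2 liver cells carrying the AhR DRE luciferase reporter; series mostly up to about 70 µM; nearly all actives have a fitted effect of over 45% in size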
# How it was run: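 Cytotoxicity counter screen: CellTiter-Fluor signal (30 min, 37 C) in 4000 HepG2 cells/well carrying the DRE-luciferase reporter, following 24 h compound exposure at 37 C.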
# [4] = molecular target: Peroxisome proliferator-activated receptor gamma (Homo sapiens) (UniProt P37231); test: qHTS assay to identify small molecule agonists of the peroxisome proliferator-activated receptor gamma (PPARg) signaling pathway (AID 743094; active means well fitted activation curve with a large enough effect in the signal ratio in the repeat runs, not every such curve was filed as active; the % refers to the signal ratio)
# How it was run: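 GeneBLAzer PPARg UAS-bla HEK293H cells were plated, rested 5 h, then exposed to compounds for 17 h at 37C. Beta-lactamase activity was read by LiveBLAzer B/G FRET substrate fluorescence after 1 h at room temperature.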
# [5] = molecular target: Peroxisome proliferator-activated receptor gamma (Homo sapiens) (UniProt P37231); test: qHTS assay to identify small molecule antagonists of the peroxisome proliferator-activated receptor gamma (PPARg) signaling pathway (AID 743191; calls by dose curve; further: nearly all actives have a fitted effect of over 30% in size; further: potency means the concentration at half of the fitted maximal effect)
# How it was run: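 Beta-lactamase reporter under UAS control in HEK293H PPARg-bla cells; compound treatment 17 h at 37C. Read-out: fluorescence intensity after 1 h room-temperature incubation with LiveBLAzer B/G FRET substrate.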
# [6] = qHTS assay to identify small molecule antagonists of the peroxisome proliferator-activated receptor gamma (PPARg) signaling pathway - cell viability counter screen (AID 743194); further: nearly all actives have a fitted effect of over 55% in size
# How it was run: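 Viability was measured as CellTiter-Glo luminescence in GeneBLAzer PPARg UAS-bla HEK293H cells. These cells had been exposed 17 h at 37 C to compounds together with rosiglitazone at 50 nM final, with the beta-lactamase readout taken in the same wells.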
# [7] = qHTS assay for small molecule agonists of the antioxidant response element (ARE) signaling pathway (AID 743202; active means well fitted activation curve with a large enough effect in the signal ratio in the repeat runs, not every such curve was filed as active; the % refers to the signal ratio; further: potency means the concentration at half of the fitted maximal effect)
# How it was run: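 Quantitative high-throughput format in HepG2 cells bearing an integrated ARE-beta-lactamase reporter. Compound exposure lasted 16 h at 37 C, and fluorescence was read 2 h after adding LiveBLAzer B/G substrate at room temperature.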
# [8] = qHTS assay for small molecule activators of the heat shock response signaling pathway - cell viability counter screen (AID 743209); further: nearly all actives have a fitted effect of over 50% in size
# How it was run: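 HSE-bla HeLa cells plated overnight, then exposed to Tox21 compounds (23 nL in DMSO) for 5 h at 37 C. After the bla reporter read, CellTiter-Glo was added in the same wells and luminescence read after 30 min at room temperature.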
# [9] = qHTS assay to identify small molecule agonists of the peroxisome proliferator-activated receptor delta (PPARd) signaling pathway - cell viability counter screen (AID 743211); further: nearly all actives have a fitted effect of over 55% in size; further: potency means the concentration at half of the fitted maximal effect
# How it was run: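 Luminescent ATP viability assay (CellTiter-Glo, 30 min RT) in UAS-bla HEK293H cells carrying the PPAR delta reporter construct, 3000 cells/well, after a 17 h compound treatment at 37 C.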
# [10] = molecular target: Peroxisome proliferator-activated receptor delta (Homo sapiens) (UniProt Q03181); test: qHTS assay to identify small molecule antagonists of the peroxisome proliferator-activated receptor delta (PPARd) signaling pathway (AID 743215; active means well fitted inhibition curve with a large enough effect in the signal ratio in the repeat runs, not every such curve was filed as active; the % refers to the signal ratio;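 further: cells stimulated with agonist L165041 at 300 nM final during compound exposure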; further: potency means the concentration at half of the fitted maximal effect)
# How it was run: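 PPARd-bla HEK293H cells (UAS-bla reporter) preincubated 5 h, then given compound plus 300 nM final L165041 agonist for 17 h at 37 C. Beta-lactamase activity read by LiveBLAzer B/G FRET substrate fluorescence after 2 h at room temperature.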
# [11] = qHTS assay to identify small molecule agonists of the farnesoid-X-receptor (FXR) signaling pathway - cell viability counter screen (AID 743218); further: nearly all actives have a fitted effect of over 45% in size
# How it was run: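 FXR-UAS-bla HEK 293T cells exposed to compounds for 16 h at 37C. Cytotoxicity read in the same wells by CellTiter-Glo luminescence after 30 min at room temperature, following the beta-lactamase FRET read.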
# [12] = qHTS assay to identify small molecule antagonists of the farnesoid-X-receptor (FXR) signaling pathway - cell viability counter screen (AID 743221; active means well fitted cell-killing curve with a large enough effect in the repeat runs, not every such curve was filed as active; further: nearly all actives have a fitted effect of over 50% in size)
# How it was run: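 In GeneBLAzer FXR-UAS-bla HEK 293T cells stimulated with 50 uM chenodeoxycholic acid (final), compounds acted for 16 h at 37 C. Viability was assessed afterwards by CellTiter-Glo luminescence.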
# [13] = molecular target: Vitamin D3 receptor (Homo sapiens) (UniProt P11473); test: qHTS assay to identify small molecule agonists of the vitamin D receptor (VDR) signaling pathway (AID 743222; calls by dose curve)
# How it was run: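 VDR-bla cells plated 4 h at 37 C, then exposed to compounds for 16 h at 37 C. Beta-lactamase reporter activity measured by fluorescence after 2 h room-temperature loading with LiveBLAzer B/G FRET substrate.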
# [14] = qHTS assay for small molecule agonists of the antioxidant response element (ARE) signaling pathway - cell viability counter screen (AID 743203; calls by dose curve; further: nearly all actives have a fitted effect of over 55% in size)
# How it was run: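 ARE-bla HepG2 cells were plated, rested 5 h at 37C/5% CO2, then exposed to compounds in DMSO for 16 h. Viability was read as CellTiter-Glo luminescence after 30 min at room temperature, in the same wells as the ARE screen.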
# [15] = qHTS assay for small molecule activators of the heat shock response signaling pathway (AID 743210; active means well fitted activation curve with a large enough effect in the signal ratio in the repeat runs, with a control signal flat, not every such curve was filed as active; the % refers to the signal ratio;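 further: HeLa cells with beta-lactamase reporter driven by heat shock elements; series mostly up to about 63 µM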)
# How it was run: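 HeLa HSE-bla cells, overnight plating; cpd in DMSO 5 h, 37 C; LiveBLAzer B/G FRET substrate 2.5 h RT; fluorescence intensity read.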
# [16] = molecular target: Peroxisome proliferator-activated receptor delta (Homo sapiens) (UniProt Q03181); test: qHTS assay to identify small molecule agonists of the peroxisome proliferator-activated receptor delta (PPARd) signaling pathway (AID 743212; calls by dose curve)
# How it was run: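 HEK293H PPARd-bla cells; 5 h preincubation 37 C/5% CO2; compound (DMSO) 37 C; LiveBLAzer B/G FRET substrate 2 h RT; fluorescence intensity.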
# [17] = qHTS assay to identify small molecule antagonists of the peroxisome proliferator-activated receptor delta (PPARd) signaling pathway - cell viability counter screen (AID 743213); further: nearly all actives have a fitted effect of over 50% in size
# How it was run: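 Luminescence from CellTiter-Glo, added after the bla read and incubated 30 min at room temperature, gives viability of HEK293H PPARd-bla cells exposed to compounds for 17 h at 37 C with 300 nM L165041.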
# [18] = molecular target: Vitamin D3 receptor (Homo sapiens) (UniProt P11473); test: qHTS assay to identify small molecule antagonists of the vitamin D receptor (VDR) signaling pathway (AID 743223; active means well fitted inhibition curve with a large enough effect in the signal ratio in the repeat runs, not every such curve was filed as active; the % refers to the signal ratio)
# How it was run: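 Agonist 1alpha,25-dihydroxyvitamin D3 (3 nM in well) was added with each compound to VDR-bla cells preincubated 4 h. Cells stood 16 h at 37C, then FRET substrate 2 h at room temperature; fluorescence intensity recorded.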
# [19] = molecular target: Bile acid receptor (Homo sapiens) (UniProt Q96RI1); test: qHTS assay to identify small molecule antagonists of the farnesoid-X-receptor (FXR) signaling pathway (AID 743217; active means well fitted inhibition curve with a large enough effect in the signal ratio in the repeat runs, not every such curve was filed as active; the % refers to the signal ratio)
# How it was run: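 FXR-UAS-bla HEK 293T cells (beta-lactamase reporter) given compound plus chenodeoxycholic acid (50 uM final), 16 h at 37C. LiveBLAzer B/G FRET substrate added for 2 h at room temperature; fluorescence read.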
# [20] = molecular target: Bile acid receptor (Homo sapiens) (UniProt Q96RI1); test: qHTS assay to identify small molecule agonists of the farnesoid-X-receptor (FXR) signaling pathway (AID 743220; active means well fitted activation curve with a large enough effect in the signal ratio in the repeat runs, not every such curve was filed as active; the % refers to the signal ratio)
# How it was run: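 Beta-lactamase reporter under UAS control in GeneBLAzer FXR HEK 293T cells (5000/well) measured with LiveBLAzer FRET substrate after 2 h at room temperature. Compound exposure lasted 16 h at 37C.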
# Chain of Aryl hydrocarbon receptor (Homo sapiens) (P35869 whole entry, looked up): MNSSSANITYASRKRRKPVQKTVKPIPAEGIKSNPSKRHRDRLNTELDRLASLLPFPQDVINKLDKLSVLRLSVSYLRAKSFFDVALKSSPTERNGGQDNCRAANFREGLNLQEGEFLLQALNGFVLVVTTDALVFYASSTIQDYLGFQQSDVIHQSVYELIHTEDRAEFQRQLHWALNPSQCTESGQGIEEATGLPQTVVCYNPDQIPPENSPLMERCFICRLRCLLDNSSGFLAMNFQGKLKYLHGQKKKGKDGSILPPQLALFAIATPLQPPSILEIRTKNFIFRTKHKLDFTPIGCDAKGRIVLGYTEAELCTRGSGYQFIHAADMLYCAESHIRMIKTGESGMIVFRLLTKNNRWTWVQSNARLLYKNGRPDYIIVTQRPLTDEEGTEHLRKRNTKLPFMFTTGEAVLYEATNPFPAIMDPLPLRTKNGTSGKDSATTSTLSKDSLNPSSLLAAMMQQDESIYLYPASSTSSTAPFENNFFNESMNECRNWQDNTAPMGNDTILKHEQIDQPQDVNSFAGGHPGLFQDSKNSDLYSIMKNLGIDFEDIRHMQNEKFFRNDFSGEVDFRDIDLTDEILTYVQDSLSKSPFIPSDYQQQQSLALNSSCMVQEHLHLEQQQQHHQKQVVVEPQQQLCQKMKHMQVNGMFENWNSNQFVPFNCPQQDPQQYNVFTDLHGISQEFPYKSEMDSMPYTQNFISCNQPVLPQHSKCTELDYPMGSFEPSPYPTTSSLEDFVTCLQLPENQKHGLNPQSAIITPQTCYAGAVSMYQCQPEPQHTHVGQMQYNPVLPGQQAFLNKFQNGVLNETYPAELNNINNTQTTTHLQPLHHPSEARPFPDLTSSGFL
# Chain of Vitamin D3 receptor (Homo sapiens) (P11473 whole entry, looked up): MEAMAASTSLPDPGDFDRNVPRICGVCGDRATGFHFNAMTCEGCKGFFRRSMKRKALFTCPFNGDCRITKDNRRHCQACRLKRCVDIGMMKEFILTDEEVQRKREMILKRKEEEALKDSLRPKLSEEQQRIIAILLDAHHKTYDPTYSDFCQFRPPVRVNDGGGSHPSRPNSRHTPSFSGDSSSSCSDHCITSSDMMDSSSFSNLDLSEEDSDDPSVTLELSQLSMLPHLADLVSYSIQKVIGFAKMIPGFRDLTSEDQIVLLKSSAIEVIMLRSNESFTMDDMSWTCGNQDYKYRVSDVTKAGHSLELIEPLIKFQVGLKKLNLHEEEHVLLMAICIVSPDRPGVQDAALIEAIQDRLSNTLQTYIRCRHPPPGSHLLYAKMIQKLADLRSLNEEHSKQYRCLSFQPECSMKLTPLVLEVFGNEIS
# Chain of Bile acid receptor (Homo sapiens) (Q96RI1 whole entry, looked up): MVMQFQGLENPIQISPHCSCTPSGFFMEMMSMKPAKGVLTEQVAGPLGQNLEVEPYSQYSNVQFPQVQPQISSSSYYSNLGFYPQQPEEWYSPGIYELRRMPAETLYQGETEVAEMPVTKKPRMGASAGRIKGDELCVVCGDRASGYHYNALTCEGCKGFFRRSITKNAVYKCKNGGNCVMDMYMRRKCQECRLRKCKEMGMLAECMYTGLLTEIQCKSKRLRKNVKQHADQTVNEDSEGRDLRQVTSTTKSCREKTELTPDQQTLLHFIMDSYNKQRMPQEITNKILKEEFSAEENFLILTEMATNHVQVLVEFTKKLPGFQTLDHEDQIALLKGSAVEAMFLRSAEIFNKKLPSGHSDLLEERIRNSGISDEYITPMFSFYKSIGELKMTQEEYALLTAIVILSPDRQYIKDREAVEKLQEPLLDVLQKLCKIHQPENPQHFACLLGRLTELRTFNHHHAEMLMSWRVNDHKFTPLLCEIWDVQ
# Chain of Peroxisome proliferator-activated receptor gamma (Homo sapiens) (P37231 whole entry, looked up): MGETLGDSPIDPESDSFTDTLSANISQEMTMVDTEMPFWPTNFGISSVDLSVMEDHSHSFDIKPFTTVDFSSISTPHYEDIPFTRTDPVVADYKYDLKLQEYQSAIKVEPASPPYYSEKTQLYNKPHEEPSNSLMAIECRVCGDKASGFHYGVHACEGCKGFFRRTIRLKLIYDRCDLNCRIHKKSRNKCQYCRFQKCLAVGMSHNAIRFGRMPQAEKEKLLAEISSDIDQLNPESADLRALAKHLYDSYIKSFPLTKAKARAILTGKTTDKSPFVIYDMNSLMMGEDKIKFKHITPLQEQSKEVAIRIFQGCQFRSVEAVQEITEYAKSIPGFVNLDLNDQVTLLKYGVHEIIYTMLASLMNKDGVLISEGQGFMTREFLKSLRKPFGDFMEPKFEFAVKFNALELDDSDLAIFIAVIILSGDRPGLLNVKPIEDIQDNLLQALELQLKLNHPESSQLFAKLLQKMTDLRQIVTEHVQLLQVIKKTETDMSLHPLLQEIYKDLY
# Chain of Peroxisome proliferator-activated receptor delta (Homo sapiens) (Q03181 whole entry, looked up): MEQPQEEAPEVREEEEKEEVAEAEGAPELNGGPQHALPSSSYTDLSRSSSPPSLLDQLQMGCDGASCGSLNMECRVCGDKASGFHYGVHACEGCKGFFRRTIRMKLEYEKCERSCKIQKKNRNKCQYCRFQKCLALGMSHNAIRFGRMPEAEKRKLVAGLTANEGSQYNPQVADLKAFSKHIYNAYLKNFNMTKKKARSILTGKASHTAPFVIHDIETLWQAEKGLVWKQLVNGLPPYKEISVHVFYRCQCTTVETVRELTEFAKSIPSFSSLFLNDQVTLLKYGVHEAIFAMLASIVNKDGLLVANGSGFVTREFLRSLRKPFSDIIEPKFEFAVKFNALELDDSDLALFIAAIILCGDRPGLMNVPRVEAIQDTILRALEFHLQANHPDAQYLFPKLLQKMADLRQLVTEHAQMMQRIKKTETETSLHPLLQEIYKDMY
smiles,measurement,setting,value
CC(C)(C)c1ccc(O)c(O)c1,Potency,[1],54.5 µM (active)
same,Potency,[2],70.9 µM (active) and 34.4 µM (active)
same,Potency,[3],inactive
same,outcome,[4],inactive
same,Potency,[5],18 µM (active)
same,outcome,[6],inactive
same,Potency,[7],28.2 µM (active) and 24.3 µM (active)
same,outcome,[8],inactive
same,Potency,[9],25.4 µM (active)
same,Potency,[10],50.7 µM (active)
same,Potency,[11],inactive
same,Potency,[12],inactive
same,outcome,[13],inactive
CCCCNC(=O)NCCCC,Potency,[1],inactive
same,Potency,[2],inactive
same,Potency,[3],inactive
same,outcome,[4],inactive
same,Potency,[5],inactive
same,outcome,[6],inactive
same,Potency,[14],inactive
same,outcome,[8],inactive
same,outcome,[15],inactive
same,Potency,[9],inactive
same,outcome,[16],inactive
same,Potency,[17],inactive
same,Potency,[10],inactive
same,Potency,[12],inactive
same,outcome,[13],inactive
same,outcome,[18],inactive
O=S(O)CO,Potency,[1],inactive
same,Potency,[2],inactive
same,Potency,[3],inactive
same,outcome,[4],inactive
same,outcome,[6],inactive
same,Potency,[7],inactive
same,Potency,[14],inactive
same,outcome,[8],inactive
same,outcome,[15],inactive
same,Potency,[9],inactive
same,outcome,[16],inactive
same,Potency,[10],inactive
same,outcome,[19],inactive
same,Potency,[11],inactive
same,outcome,[20],inactive
same,Potency,[12],inactive
same,outcome,[13],inactive
CCCCCOC(=O)CCCCC,Potency,[1],inactive
same,Potency,[2],inactive
same,Potency,[3],inactive
same,outcome,[4],inactive
same,outcome,[6],inactive
same,Potency,[7],inactive
same,Potency,[14],inactive
same,outcome,[8],inactive
same,outcome,[15],inactive
same,Potency,[9],inactive
same,outcome,[16],inactive
same,Potency,[17],inactive
same,Potency,[11],inactive
same,Potency,[12],inactive
same,outcome,[13],inactive
same,outcome,[18],inactive
CCOC(=O)c1ccc(C)cc1,Potency,[1],inactive
same,Potency,[2],inactive
same,Potency,[3],inactive
same,outcome,[4],inactive
same,outcome,[6],inactive
same,Potency,[7],inactive
same,Potency,[14],inactive
same,outcome,[8],inactive
same,outcome,[15],inactive
same,Potency,[9],inactive
same,outcome,[16],inactive
same,Potency,[17],inactive
same,Potency,[11],inactive
same,Potency,[12],inactive
same,outcome,[13],inactive
O=[N+]([O-])c1ccc(F)cc1F,Potency,[1],inactive
same,Potency,[2],inactive
same,Potency,[3],inactive
same,outcome,[4],inactive
same,outcome,[6],inactive
same,Potency,[14],inactive
same,outcome,[8],inactive
same,outcome,[15],inactive
same,Potency,[9],inactive
same,outcome,[16],inactive
same,Potency,[17],inactive
same,Potency,[11],inactive
same,Potency,[12],inactive
same,outcome,[13],inactive
same,outcome,[18],inactive
CCCCC/C=C\CCC=O,Potency,[1],inactive
same,Potency,[2],inactive
same,Potency,[3],inactive
same,outcome,[4],inactive
same,outcome,[6],inactive
same,Potency,[14],inactive
same,outcome,[8],inactive
same,outcome,[15],inactive
same,Potency,[9],inactive
same,Potency,[17],inactive
same,Potency,[11],inactive
same,Potency,[12],inactive
same,outcome,[13],inactive
same,outcome,[18],inactive
C[C@](N)(Cc1ccc(O)cc1)C(=O)O,Potency,[1],inactive
same,Potency,[2],inactive
same,Potency,[3],inactive
same,outcome,[4],inactive
same,"activity change, negative = cytotoxicity",[6],4.13% [at 5.95 µM]
same,activation,[7],6.12% [at 8.36 µM]
same,"viability change, negative = cytotoxic",[14],-15% [at 8.36 µM]
same,"activity change, negative = cytotoxicity",[8],1.38% [at 5.95 µM]
same,activation,[15],0.673% [at 5.95 µM]
same,"activity change, negative = cytotoxicity",[9],3.74% [at 5.95 µM]
same,"viability change, negative = cytotoxic",[17],17.6% [at 6.26 µM]
same,"activity change, negative = inhibition",[19],3.49% [at 5.95 µM]
same,"viability change, negative = cytotoxic",[11],17.1% [at 5.95 µM]
same,activation,[20],1.44% [at 5.95 µM]
same,"activity change, negative = cytotoxicity",[12],-5.83% [at 5.95 µM]
N=C(N)c1ccc2cc(OC(=O)c3ccc(N=C(N)N)cc3)ccc2c1,Potency,[1],inactive
same,Potency,[2],inactive
same,Potency,[3],inactive
same,outcome,[4],inactive
same,outcome,[6],inactive
same,Potency,[14],inactive
same,outcome,[8],inactive
same,outcome,[15],inactive
same,Potency,[9],inactive
same,outcome,[16],inactive
same,Potency,[17],inactive
same,Potency,[10],inactive
same,outcome,[19],inactive
same,Potency,[11],inactive
same,outcome,[20],inactive
same,Potency,[12],inactive
same,outcome,[13],inactive
same,outcome,[18],inactive
C[N+](C)(C)CC(O)CC(=O)[O-] (stereo not drawn),Potency,[1],inactive
same,Potency,[2],inactive
same,Potency,[3],inactive
same,outcome,[4],inactive
same,outcome,[6],inactive
same,Potency,[7],inactive
same,outcome,[8],inactive
same,outcome,[15],inactive
same,Potency,[9],inactive
same,outcome,[16],inactive
same,Potency,[17],inactive
same,Potency,[10],inactive
same,Potency,[11],inactive
same,Potency,[12],inactive
same,outcome,[13],inactive
same,outcome,[18],inactive
CC(C)CCCC(C)N (stereo not drawn),Potency,[1],inactive
same,Potency,[2],inactive
same,Potency,[3],inactive
same,outcome,[4],inactive
same,outcome,[6],inactive
same,Potency,[14],inactive
same,outcome,[8],inactive
same,outcome,[15],inactive
same,Potency,[9],inactive
same,Potency,[11],inactive
same,Potency,[12],inactive
same,outcome,[13],inactive
same,outcome,[18],inactive
C=C(C)C(=O)OCCCCCCCC(C)C,Potency,[1],inactive
same,Potency,[2],inactive
same,Potency,[3],inactive
same,outcome,[4],inactive
same,outcome,[6],inactive
same,Potency,[7],inactive
same,Potency,[14],inactive
same,outcome,[8],inactive
same,outcome,[15],inactive
same,Potency,[9],inactive
same,Potency,[17],inactive
same,Potency,[12],inactive
same,outcome,[13],inactive
same,outcome,[18],inactive
OC(CCN1CCCCC1)(c1ccccc1)C1CC2C=CC1C2 (stereo not drawn),Potency,[1],inactive
same,Potency,[2],inactive
same,Potency,[3],inactive
same,outcome,[4],inactive
same,outcome,[6],inactive
same,Potency,[14],inactive
same,outcome,[8],inactive
same,outcome,[15],inactive
same,Potency,[9],inactive
same,outcome,[16],inactive
same,Potency,[10],inactive
same,outcome,[19],inactive
same,outcome,[20],inactive
same,Potency,[12],inactive
same,outcome,[13],inactive
same,outcome,[18],inactive
